Consider three molecules from PubChem BioAssay (EPA / NIEHS).

The source made the active and inactive calls. The calls were made as follows: active = hit-call score of the fitted dose curve at least 0.9, where 1 is the maximum; inactive = score below 0.9.

What all share (conditions): mRNA level, 48 h; actives raise or lower the signal
Read-out in assay [1]: Cytochrome P450 4A22 (Homo sapiens) (UniProt Q5TCH4)
As to the kind of experiment: LTEA_HepaRG_CYP4A22: Life Technologies and Expression Analysis (LTEA) Assay for Cytochrome P450 4A22 (CYP4A22) using HepaRG (AID 2283495). An outline of the steps:
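Concentration-response (8 points, max 100 uM, 0.5% DMSO) in human HepaRG liver cells after 48 h exposure. CYP4A22 mRNA by TaqMan qRT-PCR with housekeeping-gene normalization.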

Read-out in assay [2]: Cytochrome P450 7A1 (Homo sapiens) (UniProt P22680)
As to the kind of experiment: LTEA_HepaRG_CYP7A1: Life Technologies and Expression Analysis (LTEA) Assay for Cytochrome P450 7A1 (CYP7A1) using HepaRG (AID 2283496). An outline of the steps: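 Using 0.5% DMSO as vehicle and baseline, chemicals were tested in duplicate over an 8-point range from 100 uM on HepaRG cells for 48 h; qRT-PCR signals were normalised to ACTB, GAPDH and POLR2A.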

Read-out in assay [3]: Glutathione S-Transferase (GSTA2), GSTA2 (gene 2939)
As to the kind of experiment: LTEA_HepaRG_GSTA2: Life Technologies and Expression Analysis (LTEA) Assay for Glutathione S-Transferase (GSTA2) using HepaRG (AID 2283497). The procedure, abridged:
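GSTA2 transcript levels came from Fluidigm TaqMan qRT-PCR normalized to three housekeeping genes, fitted in both directions against DMSO. HepaRG cultures received chemicals for 48 h in serum-free induction medium (0.5% DMSO), 8 half-log concentrations up to 100 uM, duplicate.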

Read-out in assay [4]: Glutamate-cysteine ligase catalytic (GCLC), GCLC (gene 2729)
As to the kind of experiment: LTEA_HepaRG_GCLC: Life Technologies and Expression Analysis (LTEA) Assay for Glutamate-cysteine ligase catalytic (GCLC) using HepaRG (AID 2283498). The procedure, abridged: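 Expression by TaqMan qRT-PCR, normalized to three housekeeping genes (ACTB, GAPDH, POLR2A), with up- or down-regulation fitted against DMSO. HepaRG cells dosed in duplicate for 48 h with 8 half-log concentrations up to 100 uM, vehicle 0.5% DMSO.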

Read-out in assay [5]: growth arrest and DNA damage 45 (GADD45G), GADD45G (gene 10912)
As to the kind of experiment: LTEA_HepaRG_GADD45G: Life Technologies and Expression Analysis (LTEA) Assay for growth arrest and DNA damage 45 (GADD45G) using HepaRG (AID 2283499). An outline of the steps: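 Concentration-response in HepaRG: 48 h dosing, 0.5% DMSO, highest level 100 uM. GADD45G expression by qRT-PCR, normalised to endogenous controls; bidirectional fit to DMSO.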

Read-out in assay [6]: Glutamate-cysteine ligase regulatory (GCLM), GCLM (gene 2730)
As to the kind of experiment: LTEA_HepaRG_GCLM: Life Technologies and Expression Analysis (LTEA) Assay for Glutamate-cysteine ligase regulatory (GCLM) using HepaRG (AID 2283500). The procedure, abridged: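 In this multiplexed HepaRG gene-expression assay, GCLM mRNA change after 48 h treatment (8 concentrations, max 100 uM) was scored against DMSO by bidirectional curve fitting.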

Read-out in assay [7]: Glutathione S-transferase M3 (GSTM3), GSTM3 (gene 2947)
As to the kind of experiment: LTEA_HepaRG_GSTM3: Life Technologies and Expression Analysis (LTEA) Assay for Glutathione S-transferase M3 (GSTM3) using HepaRG (AID 2283501). The procedure, abridged: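 Expression of GSTM3 is determined by qRT-PCR in human liver HepaRG cells treated 48 h with an 8-point half-log range from 100 uM in 0.5% DMSO.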

Read-out in assay [8]: Hypoxia-inducible factor 1-alpha (Homo sapiens) (UniProt Q16665)
As to the kind of experiment: LTEA_HepaRG_HIF1A: Life Technologies and Expression Analysis (LTEA) Assay for Hypoxia-inducible factor 1 (HIF1A) Trancription factor using HepaRG (AID 2283503).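 Also: HIF1A transcript by TaqMan qRT-PCR normalized to ACTB GAPDH and POLR2A.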 An outline of the steps:
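Gain- or loss-of-signal HIF1A mRNA changes are fitted against a DMSO baseline. HepaRG cultures receive eight concentrations, highest 100 uM, for 48 h in serum-free induction medium with 0.5% DMSO.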

Read-out in assay [9]: 3-Hydroxy-3-Methylglutaryl-CoA Synthase 2 (HMGCS2), HMGCS2 (gene 3158)
As to the kind of experiment: LTEA_HepaRG_HMGCS2: Life Technologies and Expression Analysis (LTEA) Assay for 3-Hydroxy-3-Methylglutaryl-CoA Synthase 2 (HMGCS2) using HepaRG (AID 2283504). An outline of the steps: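 This steatosis marker was read as HMGCS2 mRNA change in HepaRG cells treated 48 h with up to 100 uM chemical. Normalisation used housekeeping genes; activity in either direction was fitted relative to 0.5% DMSO vehicle.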

Read-out in another assay: HGF (gene 3082)
As to the kind of experiment: LTEA_HepaRG_HGF: Life Technologies and Expression Analysis (LTEA) Assay for Hepatocyte Growth Facto (HGF) using HepaRG (AID 2283505). The procedure, abridged:
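Using HepaRG monolayers kept in 0.5% DMSO, chemicals were tested in duplicate over eight half-log concentrations from 100 uM for 48 h. Endpoint: HGF mRNA change relative to DMSO, normalized to ACTB/GAPDH/POLR2A.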

Read-out in assay [10]: Insulin Like Growth Factor 1 (IGF1), IGF1 (gene 3479)
As to the kind of experiment: LTEA_HepaRG_IGF1: Life Technologies and Expression Analysis (LTEA) Assay for Insulin Like Growth Factor 1 (IGF1) using HepaRG (AID 2283506). An outline of the steps:
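Endpoint: IGF1 mRNA change by qRT-PCR, housekeeping-normalized, fitted bidirectionally relative to 0.5% DMSO vehicle. Human HepaRG cells were treated 48 h in serum-free induction medium, eight half-log concentrations topping at 100 uM.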

Read-out in assay [11]: Intercellular Adhesion Molecule 1 (ICAM1), ICAM1 (gene 3383)
As to the kind of experiment: LTEA_HepaRG_ICAM1: Life Technologies and Expression Analysis (LTEA) Assay for Intercellular Adhesion Molecule 1 (ICAM1) using HepaRG (AID 2283507). The procedure, abridged:
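Using the human liver line HepaRG, compounds are tested in duplicate over 48 h at concentrations up to 100 uM. Expression is determined by TaqMan qRT-PCR, normalized to endogenous controls, and analysed relative to 0.5% DMSO vehicle.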

Read-out in assay [12]: Insulin-like growth factor-binding protein 1 (IGFBP1), IGFBP1 (gene 3484)
As to the kind of experiment: LTEA_HepaRG_IGFBP1: Life Technologies and Expression Analysis (LTEA) Assay for Insulin-like growth factor-binding protein 1 (IGFBP1) using HepaRG (AID 2283508). An outline of the steps:
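HepaRG, 48 h, 8 conc. (max 100 uM, half-log), duplicates, 0.5% DMSO. Readout: TaqMan qRT-PCR, ACTB/GAPDH/POLR2A normalisation. Fit: bidirectional vs DMSO.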

Read-out in assay [13]: Interleukin 6 Receptor (IL6R), IL6R (gene 3570)
As to the kind of experiment: LTEA_HepaRG_IL6R: Life Technologies and Expression Analysis (LTEA) Assay for Interleukin 6 Receptor (IL6R) using HepaRG (AID 2283510). An outline of the steps: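 In this HepaRG screen, test chemicals act on cells for 48 h at up to 100 uM (eight half-log points, duplicate wells). IL6R expression is quantified by qRT-PCR after normalization to ACTB, GAPDH and POLR2A, with DMSO as baseline.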

Read-out in assay [14]: Potassium channel subfamily K member 1 (KCNK1), KCNK1 (gene 3775)
As to the kind of experiment: LTEA_HepaRG_KCNK1: Life Technologies and Expression Analysis (LTEA) Assay for Potassium channel subfamily K member 1 (KCNK1) using HepaRG (AID 2283511). The procedure, abridged:
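KCNK1 transcript measured by TaqMan qRT-PCR against three housekeeping genes, after HepaRG cells were treated 48 h with eight half-log concentrations (top 100 uM, 0.5% DMSO). Curves fitted bidirectionally relative to vehicle.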

Read-out in assay [15]: Keratin 19 (KRT19), KRT19 (gene 3880)
As to the kind of experiment: LTEA_HepaRG_KRT19: Life Technologies and Expression Analysis (LTEA) Assay for Keratin 19 (KRT19) using HepaRG (AID 2283512). An outline of the steps: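 Readout is qRT-PCR of KRT19 mRNA, normalized to ACTB, GAPDH and POLR2A, from HepaRG cells treated 48 h with eight-point half-log dilutions topping at 100 uM. Activity in either direction is scored relative to 0.5% DMSO vehicle.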

Read-out in assay [16]: JUN Transcription Factor, JUN (gene 3725)
As to the kind of experiment: LTEA_HepaRG_JUN: Life Technologies and Expression Analysis (LTEA) Assay for JUN Transcription Factor using HepaRG (AID 2283513). An outline of the steps: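 Gene-expression endpoint: JUN mRNA (qRT-PCR, normalized to three reference genes) in HepaRG cultures treated 48 h with chemicals, duplicate wells, 100 uM maximum with half-log dilutions; bidirectional fitting relative to 0.5% DMSO.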

Read-out in assay [17]: Lipase C (LIPC), LIPC (gene 3990)
As to the kind of experiment: LTEA_HepaRG_LIPC: Life Technologies and Expression Analysis (LTEA) Assay for Lipase C (LIPC) using HepaRG (AID 2283514). The procedure, abridged:
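LIPC expression was quantified by qRT-PCR against three housekeeping genes (ACTB, GAPDH, POLR2A). Differentiated human HepaRG cells received eight half-log doses (top 100 uM, 0.5% DMSO) in duplicate for 48 h; fitting bidirectional relative to DMSO.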

Read-out in assay [18]: Heat shock 70 kDa protein 1 (HSPA1A), gene 3303
As to the kind of experiment: LTEA_HepaRG_HSPA1A: Life Technologies and Expression Analysis (LTEA) Assay for Heat shock 70 kDa protein 1 (HSPA1A) using HepaRG (AID 2283502). The procedure, abridged:
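An oxidative-stress marker readout: HepaRG cells treated 48 h in duplicate with an eight-point series (highest 100 uM) had HSPA1A mRNA quantified by TaqMan qRT-PCR. Activity was fitted in both directions using 0.5% DMSO as baseline.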

Read-out in assay [19]: Interleukin 6 (IL6), IL6 (gene 3569)
As to the kind of experiment: LTEA_HepaRG_IL6: Life Technologies and Expression Analysis (LTEA) Assay for Interleukin 6 (IL6) using HepaRG (AID 2283509). An outline of the steps:
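Transcript levels, normalized to three housekeeping genes, were quantified by qRT-PCR after 48 h chemical treatment of HepaRG cells. Eight-point half-log series from 100 uM in 0.5% DMSO, duplicates. Fitted both directions against DMSO baseline.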

In general, AC50 refers to the concentration at which the activity in the assay is half-maximal.

Sequence of Hypoxia-inducible factor 1-alpha (Homo sapiens) (Q16665 whole entry, looked up): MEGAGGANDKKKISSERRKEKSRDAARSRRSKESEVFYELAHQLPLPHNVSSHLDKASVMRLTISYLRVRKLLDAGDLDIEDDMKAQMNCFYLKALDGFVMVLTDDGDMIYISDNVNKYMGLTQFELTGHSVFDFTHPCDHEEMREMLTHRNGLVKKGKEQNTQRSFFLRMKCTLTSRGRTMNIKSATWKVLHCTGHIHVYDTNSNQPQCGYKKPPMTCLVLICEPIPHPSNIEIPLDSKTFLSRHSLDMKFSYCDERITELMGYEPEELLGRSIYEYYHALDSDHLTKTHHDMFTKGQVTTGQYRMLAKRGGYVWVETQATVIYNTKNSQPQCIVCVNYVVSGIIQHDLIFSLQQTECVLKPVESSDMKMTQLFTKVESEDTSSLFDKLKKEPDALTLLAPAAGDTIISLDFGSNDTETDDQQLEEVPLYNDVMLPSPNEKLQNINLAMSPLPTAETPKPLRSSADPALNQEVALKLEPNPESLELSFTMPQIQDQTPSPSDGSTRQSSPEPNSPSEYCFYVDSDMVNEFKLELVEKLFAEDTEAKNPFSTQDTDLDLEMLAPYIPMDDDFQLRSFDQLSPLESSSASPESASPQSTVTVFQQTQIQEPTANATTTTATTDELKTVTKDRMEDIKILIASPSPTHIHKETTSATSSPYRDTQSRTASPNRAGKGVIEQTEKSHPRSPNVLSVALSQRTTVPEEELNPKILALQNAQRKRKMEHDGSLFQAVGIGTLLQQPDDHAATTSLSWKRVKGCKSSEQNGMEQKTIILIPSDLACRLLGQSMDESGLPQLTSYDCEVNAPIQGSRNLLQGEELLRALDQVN

Consider `NC(=O)c1nc(-c2cccc(-c3cc(F)ccc3OCC(F)(F)C(F)(F)F)c2)n[nH]1`, for which the AC50 in [1] was 9.78 µM (active); in assay [8], 87.2 µM (active); in assay [9], 50 µM (active); with HGF (gene 3082), 77.2 µM (active); in assay [10], 83.2 µM (active); in assay [12], 78.1 µM (active). In addition, the values for the AC50 in assay [15] and in [16] were 12.1 µM (active) and 79 µM (active), respectively. Besides, the call in assay [2], in assay [3], in assay [4], in assay [5], in [6] and in assay [7] was inactive. Besides, the result in [11], in assay [13], in assay [14] and in assay [17] was inactive.
With `O=C1c2ccccc2C(=O)N1CCc1noc(-c2ccc(CN3CCCCCC3)s2)n1`, the result in assay [1], in assay [2], in assay [3], in assay [4], in [5] and in assay [6] was inactive. The molecule was called inactive in assay [18], in [8], in assay [9], in assay [10], in assay [11] and in assay [12]. The outcome in assay [19], in assay [13], in [14], in assay [15], in assay [16] and in assay [17] was inactive.
As for `CCCCCCCCN(C)CCCCCCCC`, the outcome in [1], in assay [2], in [3], in assay [4], in [5] and in assay [6] was inactive. The call in assay [7], in [18], in [8], in assay [9], in assay [10] and in [11] was inactive. Also, the molecule was called inactive in assay [12], in assay [13], in [14], in assay [15], in [16] and in assay [17].
